The results in this text go back to PubChem BioAssay AID1903 (Southern Research Specialized Biocontainment Screening …, 2009).

Broadly, the inhibition is the drop in the measured response relative to a control, in per cent.

About 1,200 (0.39%) of roughly 310,000 compounds were called active. The list is a sample of the results. Potency and affinity values are given separately. Values without a mark were called inactive. The rule behind the calls is not given here.

Sequence of Large T antigen (Simian virus 40) (P03070 whole entry, looked up): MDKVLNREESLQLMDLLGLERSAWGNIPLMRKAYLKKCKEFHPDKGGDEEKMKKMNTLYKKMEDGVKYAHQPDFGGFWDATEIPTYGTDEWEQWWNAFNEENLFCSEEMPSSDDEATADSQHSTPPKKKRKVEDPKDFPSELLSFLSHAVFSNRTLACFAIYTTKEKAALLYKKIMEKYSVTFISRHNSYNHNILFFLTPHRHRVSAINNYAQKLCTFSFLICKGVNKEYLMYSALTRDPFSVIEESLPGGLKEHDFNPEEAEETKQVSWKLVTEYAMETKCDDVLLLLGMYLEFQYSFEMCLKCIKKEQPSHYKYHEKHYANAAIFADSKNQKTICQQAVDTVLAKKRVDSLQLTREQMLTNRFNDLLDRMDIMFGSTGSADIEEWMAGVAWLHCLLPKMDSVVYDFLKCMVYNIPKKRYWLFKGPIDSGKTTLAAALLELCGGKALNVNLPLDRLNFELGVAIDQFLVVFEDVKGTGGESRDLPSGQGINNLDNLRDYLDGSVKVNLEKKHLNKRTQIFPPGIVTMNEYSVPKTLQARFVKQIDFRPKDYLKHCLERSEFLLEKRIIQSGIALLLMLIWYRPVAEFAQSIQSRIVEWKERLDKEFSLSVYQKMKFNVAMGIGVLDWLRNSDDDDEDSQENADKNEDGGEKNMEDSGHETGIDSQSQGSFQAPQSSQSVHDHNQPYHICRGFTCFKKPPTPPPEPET

The assay addresses Large T antigen (Simian virus 40) (UniProt P03070). Put plainly: TAg ATPase/helicase activity blockers – biochemical (AID 1903). Conditions: SV40 large T antigen ATPase/helicase inhibition assay; at 20 µM; active compounds read high.
With `Cc1ccc(CNC(=O)CCC2CCCN(C(=O)c3ccc4c(c3)OCO4)C2)o1` (stereo unspecified), the inhibition was 12.7%. As for `CNc1nc(Nc2ccc(Br)cc2)nc(N)c1[N+](=O)[O-]`, the inhibition was 9.77%. The value for `N#Cc1cnc(Nc2ccc(F)cc2)nc1N` was 7.13%; that for `C[C@H](CCC(=O)O)[C@H]1CC[C@H]2[C@@H]3[C@H](O)C[C@@H]4C[C@H](O)CC[C@]4(C)[C@H]3CC[C@]12C` was 19.2%. For `C[C@H](CCC(=O)O)[C@H]1CC[C@H]2[C@@H]3CC[C@@H]4C[C@H](O)CC[C@]4(C)[C@H]3C[C@H](O)[C@]12C` the value was 12.7%. The value for `Cc1nsc2nc3c(F)c(F)c(F)c(F)c3cc12` was 16.9%. Turning to `Cc1c(/C=N/NC(N)=O)c2ccccn2c1C(=O)c1ccncc1`, the inhibition is 15%.

Turning to `CCCCOc1ccc(/C=C/C(=O)OCC(=O)N2CC(=O)Nc3ccccc32)cc1OCC`, the inhibition was 14.1%. Take `COc1ccc(/C=C/C(=O)OCC(=O)Nc2ccc(S(N)(=O)=O)cc2)cc1OC`: the inhibition is 5.77%.

Take `COc1cc(/C=C/C(=O)OCC(=O)Nc2ccc(S(=O)(=O)N3CCCC3)cc2)ccc1O`: the inhibition was 24.6%.

Turning to `COc1ccc(/C=C/C(=O)OCC(=O)N2CC(=O)Nc3ccccc32)cc1`, the inhibition is 1.89%.

Turning to `Cc1cc(C(=O)NCCC(c2ccccc2)c2ccccc2)c(C)o1`, the inhibition was 8.32%.

As for `CC1(C)Cc2cccc(Oc3cc(NN4CCCCC4)c([N+](=O)[O-])cc3[N+](=O)[O-])c2O1`, the inhibition was 1.3%. For `Cc1nn(C(C)C(=O)NCC2CCCO2)c(=O)c2cc3occc3n12` (stereo unspecified) the value was -0.26%; for `COc1ccc(/C=N/NC(=O)CSc2ccccn2)cc1OC`, 10.6%. For `CN(C)c1ccc(/C=N/NC(=O)CSc2ccccn2)cc1` the value was 25.6%; for `CCCOc1ccc(/C=N/NC(=O)CSc2ccccn2)cc1OC`, 3.28%; for `COc1cc(/C=N/NC(=O)CSc2ccccn2)ccc1OC(C)C`, 14.9%.

On to `CCN(C(=O)CN1C(=S)NC(C)(C)CC1C)c1ccc(C)c(C)c1` (stereo unspecified), for which the inhibition is 6.37%. With `O=C(CSc1nnc(NC(=O)c2c(F)cccc2F)s1)Nc1ccccc1F`, the inhibition was 11.2%. The value for `CCCOc1ccccc1N1C(=O)CC(N(O)c2ccccc2)C1=O` (stereo unspecified) was 20.6%; that for `CCNc1nc(NCC)nc(NC(N)=S)n1` was 1.3%. Regarding `Cc1cc(C)c2nncn2n1`, the inhibition is 11.8%.

In the case of `O=C(O)Cc1c[nH]c2ccccc12`, the inhibition is 10.4%. As for `NC(=O)Cc1c[nH]c2cccc(O)c12`, the inhibition was 30.1%.

For the compound `Cc1ccc2c(c1)C1C=CCC1C(C(=O)NCCCN1CCOCC1)N2` (stereo unspecified), the inhibition was 12.6%. The value for `CCOC(=O)C1Nc2ccc(C(=O)O)cc2C2C=CCC12` (stereo unspecified) was 16.5%; that for `CCOC(=O)C1Nc2ccc(C)cc2C2C=CCC12` (stereo unspecified) was 8.94%. Regarding `Cc1cc(C)c2c(c1)NC(c1cc3c(cc1Br)OCO3)C1CC=CC21` (stereo unspecified), the inhibition was 9.15%. The value for `O=C(O)C1Nc2c(Cl)cc(Cl)c(Cl)c2C2C=CCC12` (stereo unspecified) was 31%; that for `CCOC(=O)c1ccc2c(c1)C1C=CCC1C(C(=O)OCC)N2` (stereo unspecified) was 12.4%; that for `O=C(NC1CC1)C1Nc2ccc(OC(F)(F)F)cc2C2C=CCC12` (stereo unspecified) was 6.67%. Consider `CCOC(=O)C1Nc2ccc(OC(F)(F)F)cc2C2C=CCC12` (stereo unspecified), for which the inhibition is 19.1%. Take `O=S(=O)(Nc1cccc(-c2ccc(N3CCCCCC3)nn2)c1)c1ccc(C(F)(F)F)cc1`: the inhibition is 2.18%. The value for `C#CCOCCOCCOCCNc1nc(N2CCN(C(=O)Cn3cc(CCCCN)nn3)CC2)nc(N2CCN(C(=O)[C@H](C(C)C)n3cc(CCO)nn3)CC2)n1` was 9.84%; that for `CC1=C(C(=O)NCc2ccccc2)C(c2cccnc2)n2ncnc2N1` (stereo unspecified) was 0.75%; that for `Cc1cc(=O)[nH]c(SCc2ccccc2)n1` was -3.07%. The value for `CCN(c1ccccc1)S(=O)(=O)c1ccc2ccccc2c1` was 1.9%; that for `COc1cccc(OC)c1C(=O)Nc1ccc([N+](=O)[O-])cn1` was 8.19%. Regarding `O=C(OC1CCCCC1)c1ccc2c(c1)C1C=CCC1C(C(=O)O)N2` (stereo unspecified), the inhibition is 33.8%. The value for `CC(=O)c1ccc2c(c1)C1C=CCC1C(c1ccncc1)N2` (stereo unspecified) was 7.95%; that for `COc1ccccc1NC(=O)COC(=O)c1ccccc1C(=O)N1CCN(c2ccccc2)CC1` was 6.53%.

Turning to `COc1cc(Cl)ccc1NC(=O)COc1ccccc1C(=O)NN`, the inhibition was 6.94%. For `COc1cc(SC)ccc1C(=O)N1CCN(c2ccccc2OC)CC1` the value was 2.01%; for `COc1ccc(N2CCN(C(=O)c3ccc(SC)cc3OC)CC2)cc1`, 18.7%. In the case of `COc1cc(SC)ccc1C(=O)N1CCN(Cc2ccc3c(c2)OCO3)CC1`, the inhibition was 18.1%.

In the case of `COc1cc(SC)ccc1C(=O)N1CCN(c2ccccc2)CC1`, the inhibition is 2.66%. For `Cc1ncc([N+](=O)[O-])n1Cc1ccc(Br)cc1`, the inhibition is 7.03%. The value for `CCc1cccc(C)c1NC(=O)CN(C)Cc1ccc(Br)cc1` was 9.47%. For `O=C(NCc1ccco1)C1CC(c2ccc(F)cc2)=NO1` (stereo unspecified) the value was 6.38%; for `COC(=O)/C(C#N)=C\c1c(OC)[nH]c2ccccc12`, 8.82%; for `N#C/C(=C\c1c[nH]c2ccccc12)C(N)=O`, 5.89%. As for `O=C(CN(c1ccccc1F)S(=O)(=O)c1ccccc1)Nc1ccccc1C(=O)N1CCOCC1`, the inhibition was 11.3%. `Cc1cccc(NC(=O)c2ccc(N3CCOCC3)c([N+](=O)[O-])c2)n1`: the inhibition is -1.72%. For `O=C(CNC(=O)c1cccc(F)c1)N/N=C/c1cccnc1`, the inhibition was 20.9%. For `C=C(C)CSc1nc2c(cc1C#N)CCC2` the value was 7.26%; for `CCn1c(COc2ccc(C)cc2)nc2ccccc21`, 3.75%; for `Cc1ccc(-c2nc3ccccc3nc2-c2ccccc2)cc1`, 0.76%. Consider `Cc1ccc(-c2nc(N)s[n+]2-c2ccccc2)cc1`, for which the inhibition is 13.6%. The value for `O=C1C(Cl)=C(N2CCCCC2)C(=O)N1Cc1ccccc1` was 0.56%; that for `Cc1ccc(C(=O)N/C(=C\c2sccc2C)C(=O)NCc2ccco2)cc1` was 7.34%.
